miR-21 reporter: qHTS Assay for Modulators of miRNAs and/orActivators of miR-21 | HeLa miR-21 FLuc reporter, luciferase, 48 h | 340,000 tested, under 10 active | AID 2288, 2010 | Potency, µM (titrated, usually from 38.3 µM), for the others: at the top dose activity change, positive = activation, usual class: activators;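 also: % of control where 0% means no effect; miR-21 action dims this reporter so a rising signal means less miR-21 action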
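Luminescence from a firefly luciferase reporter carrying a miR-21 binding site downstream, stably expressed under a CMV promoter in HeLa cells that make miR-21 endogenously, reports miRNA modulation after 48 h compound exposure up to approximately 40uM final.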
FBPA coupling cs: qHTS Assay for Inhibitors of Fructose-1,6-bisphosphate Aldolase from Giardia Lamblia: Coupling assay counterscreen | coupling enzyme system counterscreen, AmpLite Red fluorescence | 290,000 tested, 0.67% active | AID 2472, 2010 | activity change, negative = inhibition, % at 58.2 µM, hits read low; in the data active = activity change below about -30%; also: % is scaled to controls: 0 for no effect and ±100 for the full control effect
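Activity here indicates interference with the coupling reaction, not aldolase inhibition. Compounds at 57.5 uM final met coupling enzymes for 10 min at RT; substrate and AmpLite Red detection followed, with a 525/598 nm fluorescence read after 20 min.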
uPA generation: qHTS for Inhibitors of Cell Surface uPA Generation. cell surface uPA generation assay, qHTS. Potency, µM (top dose mostly 38.3 µM), for inactives: at the top dose activity change, negative = inhibition, actives largely listed as inhibitors. 330,000 tested, 0.31% active. AID 540303, 2011; active = well fitted inhibition curve with a large enough effect; inconclusive = small, poorly fitted or top-dose-only effect; inactive = no such curve, though single readings can be large or run the other way; tested in mouse RAW 264.7 cells; also: potency is read from the fitted curve at half-maximal effect; % is scaled to controls: 0 for no effect and ±100 for the full control effect; nearly all actives have a fitted effect of over 55% in size
GALK inhibitor: qHTS Assay for Inhibitors of Human Galactokinase (GALK); Purified GALK, Kinase-Glo residual ATP luminescence; Potency, µM (top dose mostly 57.5 µM), inactives show at the top dose activity change, negative = inhibition, usual class: inhibitors; 270,000 tested, 0.007% active; also: potency is read from the fitted curve at half-maximal effect; % is scaled to controls: 0 for no effect and ±100 for the full control effect
Target sequence (P51570 whole entry, looked up): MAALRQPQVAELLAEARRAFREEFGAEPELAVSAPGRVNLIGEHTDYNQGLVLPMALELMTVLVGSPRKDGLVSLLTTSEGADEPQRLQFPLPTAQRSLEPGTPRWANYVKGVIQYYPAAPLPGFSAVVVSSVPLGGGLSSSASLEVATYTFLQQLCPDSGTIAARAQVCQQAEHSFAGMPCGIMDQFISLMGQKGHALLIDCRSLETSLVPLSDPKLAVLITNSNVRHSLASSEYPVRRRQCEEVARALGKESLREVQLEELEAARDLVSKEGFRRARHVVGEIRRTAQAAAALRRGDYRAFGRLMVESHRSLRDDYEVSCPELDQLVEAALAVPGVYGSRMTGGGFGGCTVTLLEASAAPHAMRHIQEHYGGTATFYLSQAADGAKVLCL
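Luminescence from leftover ATP (Ultra-Glo luciferase/luciferin) served as read-out after a 1 h room-temperature reaction of 5 nM GALK with 35 uM ATP and 100 uM galactose.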
Giardia kill: Small Molecules that selectively kill Giardia lamblia: qHTS | activity change, % at 7.66 µM, hits read low | 340,000 tested, 0.15% active | Giardia lamblia trophozoite viability; in the data active = activity change below about -80%; inconclusive = between about -30% and that limit;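 also: parasites exposed to compound for two days anaerobically before the ATP read; % is scaled to controls: 0 for no effect and ±100 for the full control effect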
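Each well holds 100 Giardia trophozoites and compound. After two days (48 hrs) at 37 deg C in anaerobic conditions, ATP is quantified by luminescence.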
B2AR arrestin: qHTS assay of beta-arrestin-biased ligands of beta2-adrenergic receptor | Beta-2 adrenergic receptor (Homo sapiens), P07550 | beta-arrestin recruitment to beta2AR, cell-based reporter | Potency, µM (series often up to 46.1 µM), for inactives: at the highest dose activation, actives largely listed as activators | 330,000 tested, 0.02% active | AID 492947, 2010;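 also: potency is read from the fitted curve at half-maximal effect; 0% = DMSO controls and full agonism = EC100 isoproterenol or metaproterenol; nearly all actives have a fitted effect of over 65% in size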
Active calls of the source: *. In the library only some 0.92% were active in any assay of this set; here they are far more common. Unless noted, calls follow the shape of the dose curve; as a rule, active = well fitted curve in the direction sought with a large enough effect; inconclusive = small, poorly fitted or top-dose-only effect, or another doubt; inactive = no such curve, though single readings can be large; an effect the other way counts as inactive or inconclusive.

CSc1nnc(-c2ccccc2)c(-c2ccccc2)n1 was read as miR-21 reporter -9%, FBPA coupling cs 5, uPA generation 8%, GALK inhibitor 1%, Giardia kill -5 and B2AR arrestin 0%.
For N#Cc1nc(N2CCCCC2)nc(N2CCCCC2)n1 the results were Giardia kill -27.
COc1ccc(-n2nc3cc(C)c(N)c(Br)c3n2)cc1 was read as miR-21 reporter -78%, FBPA coupling cs -50*, uPA generation -4%, GALK inhibitor 1%, Giardia kill -22 and B2AR arrestin 1%.
Screening Cc1nn(-c2ccccn2)c2c1-c1nc(N)ncc1CC2 returned miR-21 reporter -18%, FBPA coupling cs -47*, uPA generation -4%, GALK inhibitor -1%, Giardia kill -3 and B2AR arrestin 0%.
Screening CCC(C)Sc1oc(-c2ccco2)nc1S(=O)(=O)c1ccc(Cl)cc1 (stereo unspecified) returned miR-21 reporter 1%.
NC(=O)c1ccc(N=Cc2c(O)ccc3ccccc23)cc1 was read as uPA generation 1% and Giardia kill -14.
Screening CCOc1ccccc1NC(=O)c1nc(S(=O)(=O)Cc2ccccc2)ncc1Cl returned miR-21 reporter inconclusive, uPA generation 3.2µM*, GALK inhibitor -1%, Giardia kill 20 and B2AR arrestin 0%.
COc1cc(/C=C\C(=O)Nc2cc(=O)n(C)c(=O)n2C)cc(OC)c1OC was read as miR-21 reporter 5%, FBPA coupling cs -3, uPA generation -12%, GALK inhibitor 4%, Giardia kill 2 and B2AR arrestin 0%.
`O=C(Nc1ccc(N2CCOCC2)cc1N1CCOCC1)c1ccc([N+](=O)[O-])cc1` gave miR-21 reporter -1%, FBPA coupling cs 2, uPA generation 1%, GALK inhibitor -1%, Giardia kill -2 and B2AR arrestin 0%.
For Cc1ccc2c(c1)c(=O)c1c3n2CCN(C(=O)CCl)C3CC1 (stereo unspecified) the results were miR-21 reporter 4%, FBPA coupling cs -42*, uPA generation 2%, GALK inhibitor -3%, Giardia kill -24 and B2AR arrestin -1%.
`CCN(CC)C(=S)SCC(=O)c1ccccc1` gave miR-21 reporter -37%, FBPA coupling cs 0, uPA generation -4%, Giardia kill -14 and B2AR arrestin 0%.
For CN(C)/[N+]([O-])=N/Oc1cc(O/[N+]([O-])=N/N2CCCC2CO)c([N+](=O)[O-])cc1[N+](=O)[O-] (stereo unspecified) the results were FBPA coupling cs 1 and Giardia kill inconclusive.
For CN(C)S(=O)(=O)c1ccc(C(=O)Nc2nnc(-c3ccc4c(c3)CCCC4)o2)cc1 the results were miR-21 reporter -5%, FBPA coupling cs 4, uPA generation 4.5µM*, GALK inhibitor -2%, Giardia kill -3 and B2AR arrestin 0%.
CN(C)Cc1cc(O)c(CN(C)C)cc1O was read as miR-21 reporter -1%, FBPA coupling cs -32*, uPA generation 4%, Giardia kill 10 and B2AR arrestin -1%.
For CCOC(=O)COc1cccc2c(=O)n(CC(N)=O)ccc12 the results were miR-21 reporter 2%, FBPA coupling cs 1, uPA generation 0%, GALK inhibitor -2%, Giardia kill -15 and B2AR arrestin -1%.
`COc1ccc(/C=C/C(=O)NNc2cc(=O)n(C)c(=O)n2C)cc1OC` gave miR-21 reporter 0%, FBPA coupling cs -31*, uPA generation 3%, GALK inhibitor -1%, Giardia kill -20 and B2AR arrestin -1%.
`COc1ccc(OC)c(CNC(=O)C2CCN(S(=O)(=O)c3ccc4[nH]c(=O)oc4c3)CC2)c1` gave miR-21 reporter -2%.
Screening COc1ccc(CCNC(=O)CSc2ccsc2[N+](=O)[O-])cc1OC returned miR-21 reporter 6%, FBPA coupling cs -1, uPA generation -23%, GALK inhibitor -1%, Giardia kill -89* and B2AR arrestin 0%.
Screening Clc1ccc(CSc2nc3ccncc3[nH]2)cc1 returned miR-21 reporter 6%, FBPA coupling cs -12, uPA generation 0.45µM*, GALK inhibitor 4%, Giardia kill inconclusive and B2AR arrestin 0%.
`CCN(CC)c1ccc(/C=C2/SC(=O)N(C(C)C)C2=O)o1` gave miR-21 reporter inconclusive, FBPA coupling cs -38*, uPA generation -11%, GALK inhibitor 2%, Giardia kill -12 and B2AR arrestin 0%.
O=C(N/N=C/c1ccc([N+](=O)[O-])o1)C1CCCC1 was read as miR-21 reporter 17%, uPA generation -13%, GALK inhibitor 0%, Giardia kill -93* and B2AR arrestin 0%.
Screening Cc1cc(N2CCN(C)CC2)nc2ccc(NC(=O)c3ccc(C(C)(C)C)cc3)cc12 returned miR-21 reporter 6.6µM*.
Screening O=C(c1ccc2c(c1)N(Cc1ccc(Cl)cc1)C(=O)c1ccccc1S2=O)N1CCN(c2ccccc2F)CC1 (stereo unspecified) returned miR-21 reporter 13%.
Screening CC1=CC(C)(C)Nc2ccc(OC(=O)C(C)N3C(=O)c4ccccc4C3=O)cc21 (stereo unspecified) returned miR-21 reporter inconclusive, FBPA coupling cs 0, uPA generation 4%, GALK inhibitor -3%, Giardia kill 3 and B2AR arrestin 0%.
`CCOc1cc(CNc2ccc(N(C)C)cc2)cc(Br)c1OCC(=O)NC(C)(C)C` gave miR-21 reporter -9%, FBPA coupling cs -37*, uPA generation -4%, GALK inhibitor 0%, Giardia kill -2 and B2AR arrestin 0%.
COC(=O)CCC(=O)OC1(C)C(=O)C=C2C=C(C3CC3)N(c3ccc(OC)cc3)C=C2C1=O (stereo unspecified) was read as FBPA coupling cs -41*.
`C=CCC(C)(NCc1ccccc1)C(=O)OCC` (stereo unspecified) gave FBPA coupling cs -1.
CC(C)(C)C(=O)Nc1ccc(-c2cn3ccsc3n2)cc1 was read as miR-21 reporter 14%, FBPA coupling cs 3, uPA generation -18%, GALK inhibitor 0%, Giardia kill -97* and B2AR arrestin 0%.
`COc1cc(NC(=O)c2cc(Cl)ccc2Cl)ccc1NC(=O)c1cc2ccccc2o1` gave miR-21 reporter -17%.

High-throughput results: PubChem, National Center for Advancing Translational Sciences (NCATS)
